From PubChem BioAssay AID1159580 (chemical genetic matrix, 2015)
“And” between values parts separate entries of the source, which are not always exact repeats. Identical values can stand only once. In all, about 5,500 compounds went through this assay and about 2,000 (36%) were called active. Not shown: some 18% with an inconclusive outcome. This is one part of the list. Values without a mark were called inactive. No stated cut-off is given here; in the data, active means normalized growth mostly below about 0.91 (no sharp cut-off); inconclusive means no clear call, values can overlap the other calls; inactive means mostly above about 0.92.

Test: chemical genetic growth profiling, strain panel (AID 1159580);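 further: tested at 20 µM; growth read once vehicle control cultures reached saturation at 30 °C; 1 = growth at the plate median or of vehicle wells; lower values mean less growth of the strain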
Settings: S. cerevisiae deletion strains, growth OD

CCCC(CCC)C(=O)O
normalized growth (locus YJR066W, strain TOR1, active compounds read low): 0.926
normalized growth (locus YJR075W, strain HOC1, active compounds read low): 0.982
normalized growth (locus YKL009W, strain mrt4, active compounds read low): 0.977
normalized growth (locus YKL068W, active compounds read low): 0.91 (active)
normalized growth (locus YKL085W, strain MDH1 (second series), active compounds read low): 0.918 (active)
normalized growth (locus YKL085W, strain MDH1, active compounds read low): 0.918 (active)
normalized growth (locus YKL160W, strain elf1, active compounds read low): 1
normalized growth (locus YKR001C, strain vps1, active compounds read low): 0.932
normalized growth (locus YKR026C, strain gcn3, active compounds read low): 1.01
normalized growth (locus YKR091W, strain srl3, active compounds read low): 1.01
normalized growth (locus YLL001W, strain dnm1, active compounds read low): 1
normalized growth (locus YLL026W, active compounds read low): 0.993
normalized growth (locus YLL041C, strain sdh2, active compounds read low): 1.01
normalized growth (locus YLR027C, strain aat2, active compounds read low): 1
normalized growth (locus YLR039C, strain RIC1, active compounds read low): 0.97
normalized growth (locus YLR058C, strain SHM2, active compounds read low): 0.999
normalized growth (locus YLR102C, strain apc9, active compounds read low): 0.977
normalized growth (locus YLR113W, strain HOG1, active compounds read low): 0.853 (active)
normalized growth (locus YLR221C, strain rsa3, active compounds read low): 0.999
normalized growth (locus YLR258W, strain gsy2, active compounds read low): 1.01
normalized growth (locus YLR262C, strain YPT6 (second series), active compounds read low): 0.99
normalized growth (locus YLR262C, strain YPT6, active compounds read low): 0.945
normalized growth (locus YLR268W, strain sec22, active compounds read low): 0.961
normalized growth (locus YLR320W, strain mms22, active compounds read low): 1.01
normalized growth (locus YLR330W, strain CHS5, active compounds read low): 0.992
normalized growth (locus YLR342W, strain FKS1 (second series), active compounds read low): 1.01
normalized growth (locus YLR342W, strain FKS1, active compounds read low): 1.01
normalized growth (locus YLR357W, strain rsc2, active compounds read low): 1.06
normalized growth (locus YLR370C, strain arc18, active compounds read low): 1.01
normalized growth (locus YLR371W, strain rom2, active compounds read low): 0.975
normalized growth (locus YLR384C, strain iki3, active compounds read low): 1.01
normalized growth (locus YLR418C, strain cdc73, active compounds read low): 0.987
normalized growth (locus YML016C, strain PPZ1, active compounds read low): 0.992
normalized growth (locus YML032C, strain rad52, active compounds read low): 0.98
normalized growth (locus YML120C, strain ndi1, active compounds read low): 1
normalized growth (locus YML124C, strain tub3, active compounds read low): 0.95
normalized growth (locus YMR058W, strain fet3, active compounds read low): 1.01
normalized growth (locus YMR078C, strain ctf18, active compounds read low): 0.967
normalized growth (locus YMR125W, strain sto1, active compounds read low): 1.03
normalized growth (locus YMR129W, active compounds read low): 1.01
normalized growth (locus YMR205C, strain PFK2, active compounds read low): 1.02
normalized growth (locus YMR223W, strain ubp8, active compounds read low): 0.994
normalized growth (locus YMR231W, strain pep5, active compounds read low): 1.02
normalized growth (locus YMR263W, strain SAP30, active compounds read low): 0.999
normalized growth (locus YMR307W, strain GAS1, active compounds read low): 1.04
normalized growth (locus YNL067W, strain RPL9B, active compounds read low): 0.988
normalized growth (locus YNL071W, strain lat1, active compounds read low): 1.01
normalized growth (locus YNL128W, strain TEP1, active compounds read low): 1
normalized growth (locus YNL175C, strain NOP13, active compounds read low): 1
normalized growth (locus YNL183C, strain NPR1, active compounds read low): 0.931
normalized growth (locus YNL197C, strain WHI3, active compounds read low): 0.971
normalized growth (locus YNL209W, strain ssb2, active compounds read low): 1.01
normalized growth (locus YNL224C, strain SQS1, active compounds read low): 0.981
normalized growth (locus YNL233W, strain BNI4, active compounds read low): 0.977
normalized growth (locus YNL248C, strain rpa49, active compounds read low): 1.04
normalized growth (locus YNL250W, strain rad50, active compounds read low): 0.937
normalized growth (locus YNL271C, strain bni1, active compounds read low): 0.942
normalized growth (locus YNL298W, strain CLA4, active compounds read low): 0.969
normalized growth (locus YNL307C, strain MCK1, active compounds read low): 0.945
normalized growth (locus YNL322C, strain KRE1 (second series), active compounds read low): 1
normalized growth (locus YNL322C, strain KRE1, active compounds read low): 0.983 and 0.987
normalized growth (locus YNR049C, strain mso1, active compounds read low): 1.01
normalized growth (locus YNR052C, strain pop2, active compounds read low): 0.985
normalized growth (locus YOL006C, strain TOP1, active compounds read low): 1.05
normalized growth (locus YOL012C, strain htz1): 1.46
normalized growth (locus YOL147C, strain pex11, active compounds read low): 0.961
normalized growth (locus YOR001W, strain rrp6, active compounds read low): 1.01
normalized growth (locus YOR061W, strain CKA2, active compounds read low): 0.998
normalized growth (locus YOR069W, strain VPS5, active compounds read low): 0.985
normalized growth (locus YOR070C, strain gyp1, active compounds read low): 1.01
normalized growth (locus YOR080W, strain dia2, active compounds read low): 1.02
normalized growth (locus YOR083W, strain WHI5 (second series), active compounds read low): 0.985
normalized growth (locus YOR083W, strain WHI5, active compounds read low): 0.998
normalized growth (locus YOR106W, strain vam3, active compounds read low): 1.01
normalized growth (locus YOR136W, strain idh2, active compounds read low): 0.968
normalized growth (locus YOR144C, strain elg1, active compounds read low): 0.965
normalized growth (locus YOR184W, strain ser1, active compounds read low): 0.966
normalized growth (locus YOR231W, strain MKK1, active compounds read low): 0.935
normalized growth (locus YOR265W, strain rbl2, active compounds read low): 1.01
normalized growth (locus YOR270C, strain vph1, active compounds read low): 1.07
normalized growth (locus YOR290C, strain snf2, active compounds read low): 1
normalized growth (locus YOR316C, strain cot1, active compounds read low): 0.977
normalized growth (locus YPL051W, strain arl3, active compounds read low): 0.999
normalized growth (locus YPL055C, strain LGE1, active compounds read low): 1
normalized growth (locus YPL078C, strain atp4, active compounds read low): 1.01
normalized growth (locus YPL106C, strain sse1, active compounds read low): 1.01
normalized growth (locus YPL240C, strain hsp82, active compounds read low): 1.02
normalized growth (locus YPL256C, strain CLN2, active compounds read low): 0.882
normalized growth (locus YPR119W, strain clb2, active compounds read low): 0.976
normalized growth (locus YPR141C, strain kar3, active compounds read low): 0.871 (active)
normalized growth (locus YPR163C, strain tif3, active compounds read low): 0.959
normalized growth (locus YPR167C, strain met16, active compounds read low): 0.973
normalized growth (strain wtn01, active compounds read low): 0.954
